Laboratory results: PubChem BioAssay AID1345085 (National Center for Advancing Translational Sciences (NCATS), 2018)
Inconclusive results are not listed. Calls of active or inactive are those of the source. Calls follow the shape of the dose curve; as a rule, active = well fitted cell-killing curve with a large enough effect; inconclusive = small, poorly fitted or top-dose-only effect, or effect the other way; inactive = no such curve, though single readings can be large or run the other way.

These compounds were tested on Jar (assay: Confirmatory qHTS for gynecologic anti-cancer compounds from libraries of approved drugs and bioactive compounds). Conditions: gynecologic cancer cell panel viability, ATPlite luminescence, 48 h; series mostly up to 57.6 µM.
Summary of the method: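 Cells (1,000/well) were plated, left 16 h at 37 C/5% CO2, then given compound at 11 concentrations (1:3) from 57.5 uM to 0.977 nM for 48 h. ATPlite luminescence after 15 min at room temperature gave IC50 values.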
% is scaled to controls: 0 for no effect and ±100 for the full control effect; potency is read from the fitted curve at half-maximal effect.
Also: nearly all actives have a fitted effect of over 55% in size.

Structure (SMILES)	Potency	activity change, negative = viability loss
Nc1nc(=S)c2[nH]cnc2[nH]1	9680 nM (active)	–
O=C(/C=C/c1cccc(S(=O)(=O)Nc2ccccc2)c1)NO	943 nM (active)	–
Cc1cc(Nc2nc(N[C@@H](C)c3ncc(F)cn3)ncc2Cl)n[nH]1	inactive	–
O=c1[nH]c(=O)n([C@H]2C[C@H](O)[C@@H](CO)O2)cc1C(F)(F)F	inactive	–
Nc1ccn([C@@H]2O[C@H](CO)[C@@H](O)C2(F)F)c(=O)n1	inactive	–
Cc1ccc(NC(=O)c2ccc(CN3CCN(C)CC3)cc2)cc1Nc1nccc(-c2cccnc2)n1	inactive	–
Cc1nc(NC(=O)N2CCCC2C(N)=O)sc1-c1ccnc(C(C)(C)C(F)(F)F)c1 (configuration not stated)	12200 nM (active)	–
N=C(N)c1ccc(OCCCCCOc2ccc(C(=N)N)cc2)cc1	5440 nM (active)	–
COc1ccc(OC)c(-c2nnc3ccc(-c4ccc(OC)c(O[C@@H]5CCOC5)c4)nn23)c1	12200 nM (active)	–
CNC1CCC(N(Cc2cccc(-c3ccncc3)c2)C(=O)c2sc3ccccc3c2Cl)CC1 (configuration not stated)	34300 nM (active)	–
CO[C@@]12[C@H](COC(N)=O)C3=C(C(=O)C(C)=C(N)C3=O)N1C[C@@H]1N[C@@H]12	inactive	–
CCC1C(=O)N(C)c2cnc(Nc3ccc(C(=O)NC4CCN(C)CC4)cc3OC)nc2N1C1CCCC1 (configuration not stated)	21.7 nM (active)	–
C[C@]12CCC(=O)C=C1[C@@H]1C[C@@H]1[C@H]1[C@@H]3[C@@H]4C[C@@H]4[C@@]4(CCC(=O)O4)[C@@]3(C)CC[C@@H]12	inactive	–
Cc1[nH]c2ccccc2c1CCNCc1ccc(/C=C/C(=O)NO)cc1	193 nM (active)	–
CC(=O)O[C@H]1C(=O)[C@@]2(C)[C@H]([C@H](OC(=O)c3ccccc3)[C@]3(O)C[C@H](OC(=O)[C@H](O)[C@@H](NC(=O)c4ccccc4)c4ccccc4)C(C)=C1C3(C)C)[C@]1(OC(C)=O)CO[C@@H]1C[C@@H]2O	36.6 nM (active)	–
CC[C@H](Nc1ncnc2nc[nH]c12)c1nc2cccc(F)c2c(=O)n1-c1ccccc1	–	-10.1% [at 10.7 µM] (inactive)
CCC1C(=O)N(C)c2cnc(Nc3ccc(C(=O)NC4CCC(N5CCN(CC6CC6)CC5)CC4)cc3OC)nc2N1C(C)C (configuration not stated)	61.1 nM (active)	–
CCN1CCN(Cc2ccc(-c3cc4c(NC(C)c5ccccc5)ncnc4[nH]3)cc2)CC1 (configuration not stated)	21700 nM (active)	–
Cc1cc(Nc2cc(N3CCN(C)CC3)nc(/C=C/c3ccccc3)n2)n[nH]1	24300 nM (active)	–

Structure (SMILES)	Potency	activity change, negative = viability loss
Nc1ccccc1NC(=O)c1ccc(CNC(=O)OCc2cccnc2)cc1	4320 nM (active)	–
CN[C@@H](C)C(=O)N[C@H]1CN(C(=O)CC(C)C)CC[C@H]2CC[C@@H](C(=O)NC(c3ccccc3)c3ccccc3)N2C1=O	inactive	–
CC[C@@]1(O)C(=O)OCc2c1cc1n(c2=O)Cc2c-1nc1ccccc1c2/C=N/OC(C)(C)C	968 nM (active)	–
COc1cc(N2CCC(N3CCN(C)CC3)CC2)ccc1Nc1ncnc(Nc2ccccc2S(=O)(=O)C(C)C)n1	inactive	–
CCOc1ccc(Nc2nc(-c3c(C)nc4ccccn34)cs2)cc1	24.3 nM (active)	–
C[C@]12CCC(=O)C=C1CC[C@@H]1[C@@H]2[C@@H](O)C[C@@]2(C)[C@H]1CC[C@]2(O)C(=O)CO	inactive	–
CCC(=O)N1CCN(c2ccc(-n3c(=O)ccc4cnc5ccc(-c6cnc7ccccc7c6)cc5c43)cc2C(F)(F)F)CC1	1570 nM (active)	–
CNC(=O)c1nn(C)c2c1C(C)(C)Cc1cnc(Nc3ccc(N4CCN(C)CC4)cc3)nc1-2	1720 nM (active)	–
CNC(=O)c1ccccc1Sc1ccc2c(/C=C/c3ccccn3)n[nH]c2c1	19300 nM (active)	–
Cc1cnc(Nc2cccc(CN3CCOCC3)c2)nc1Nc1cccc(S(=O)(=O)NC(C)(C)C)c1	21700 nM (active)	–
FC(F)(F)c1ccc(/C=C/c2nc(COc3ccc(CCCCn4ccnn4)cc3)co2)cc1	17.2 nM (active)	–
CCN(CC)CCCC(C)Nc1ccnc2cc(Cl)ccc12 (configuration not stated)	inactive	–
COC(=O)c1ccc2c(C(=Nc3ccc(N(C)C(=O)CN4CCN(C)CC4)cc3)c3ccccc3)c(O)[nH]c2c1	inactive	–
Cc1cc(C(=O)N2CCN(c3cccc(Cl)c3)CC2)n(-c2ccccc2)n1	1720 nM (active)	–
Cn1c(=O)c(-c2c(Cl)cccc2Cl)cc2cnc(Nc3cccc(C(=O)O)c3)nc21	2430 nM (active)	–
Nc1ccc(-c2ccc3ncc4ccc(=O)n(-c5cccc(C(F)(F)F)c5)c4c3c2)cn1	1220 nM (active)	–
COc1cc2nccc(Oc3ccc(NC(=O)C4(C(=O)Nc5ccc(F)cc5)CC4)cc3)c2cc1OC	27300 nM (active)	–
CS(=O)(=O)c1ccc(-c2cnc(N)c(C(=O)Nc3ccccc3)n2)cc1	inactive	–
